Screening data deposited in PubChem by several laboratories.
ERa coact pot: enhances coactivator binding to human estrogen receptor alpha. TR-FRET ERalpha-LBD/SRC-Cy5 coactivator binding, 2 h; 100 = basal binding, no effect. coactivator binding (% of control), % at 25.6 µM. 86,000 compounds, 1.3% hits; in the data active = activity above about 200%;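 also: binding measured in presence of low estradiol as agonist stimulus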
ERa SRC1 inh: ER-alpha (human) coactivator binding inhibition | 86,000 compounds, 1.7% hits | AID 629 | inhibition, % at 25.6 µM | P03372 | TR-FRET ER-alpha LBD / SRC-1 peptide, estradiol-bound; in the data active = inhibition above about 50%
ERb coact inh: blocks coactivator binding to human estrogen receptor beta. 86,000 compounds, 1.3% hits. Q92731. TR-FRET ER-beta LBD / SRC1-Cy5 peptide binding; receptor agonist-loaded with 1 µM estradiol. inhibition, % at 25.6 µM;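 active = compounds whose percent inhibition of the receptor-coactivator binding signal exceeds about 50% in the single-dose screen, limit read from the data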
Target sequence (Q92731 whole entry, looked up, the tested form may be a part): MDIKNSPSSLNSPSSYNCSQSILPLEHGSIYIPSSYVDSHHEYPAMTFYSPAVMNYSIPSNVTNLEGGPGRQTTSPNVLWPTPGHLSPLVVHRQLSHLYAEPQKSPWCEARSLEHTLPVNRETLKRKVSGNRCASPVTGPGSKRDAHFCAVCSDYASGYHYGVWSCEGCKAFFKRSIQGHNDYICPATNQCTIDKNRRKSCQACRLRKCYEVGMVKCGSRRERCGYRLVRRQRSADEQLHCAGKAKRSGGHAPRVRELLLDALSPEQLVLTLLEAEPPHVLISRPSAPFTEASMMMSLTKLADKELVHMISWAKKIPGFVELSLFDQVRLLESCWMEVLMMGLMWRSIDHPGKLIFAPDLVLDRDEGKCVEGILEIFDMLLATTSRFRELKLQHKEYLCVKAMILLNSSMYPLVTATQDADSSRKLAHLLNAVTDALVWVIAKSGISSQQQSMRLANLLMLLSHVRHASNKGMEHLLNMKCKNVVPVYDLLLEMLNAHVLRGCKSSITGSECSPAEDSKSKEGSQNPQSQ
EphB4 ephrin blk: blocks human EphB4 binding to ephrin-B2. 97,000 compounds, 0.15% hits. inhibition, % at 7 µM. EphB4 LBD / TNYL-RAW-Alexa532 peptide, fluorescence polarization. P54760;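 active = inhibition above the screen-wide mean inhibition plus 3 SD, cut at about 15% in these data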
Numbers stand for hits; [ ] = another dose, or the depositor's remark. Most compounds without a hit are left out; they make up all but 2.8% or so of the library.

How did Cc1cc(NC(=O)CSc2nc3c(c(=O)n2CCc2ccccc2)SC(C)C3)no1 (stereo not given) do in these assays?
ERa coact pot: inactive; ERa SRC1 inh: 79; ERb coact inh: inactive

What do the screens show for `C=CCNc1cc(C(F)(F)F)nc(-c2ccccn2)n1`?
EphB4 ephrin blk: inactive

How did Cc1cccc(CSc2nc3c(cc2C#N)CCC3)c1 do in these assays?
ERa coact pot: inactive; ERa SRC1 inh: inactive; ERb coact inh: 67.9[fluorescence artefact?]; EphB4 ephrin blk: inactive

How did CCc1sc(C(=O)Nc2ccsc2C(=O)OC)cc1Br do in these assays?
ERa coact pot: 237; ERa SRC1 inh: inactive; ERb coact inh: inactive

How did COc1ccc(N2CCCn3c2nc2c3c(=O)n(CCc3ccccc3)c(=O)n2C)cc1 do in these assays?
ERa coact pot: inactive; ERa SRC1 inh: inactive; ERb coact inh: inactive

How did Cc1ccc(S(=O)(=O)c2c(N)n(/N=C/c3ccco3)c3nc4ccccc4nc23)cc1 do in these assays?
ERa coact pot: inactive; ERa SRC1 inh: inactive; ERb coact inh: inactive; EphB4 ephrin blk: inactive

Results for CC(=O)c1c(C)nc(-c2ccc3c(c2)OCO3)n1O ?
ERa coact pot: 667[fluorescence artefact?]; ERa SRC1 inh: inactive; ERb coact inh: inactive; EphB4 ephrin blk: inactive

What do the screens show for `C=CCn1c(SCC(=O)Nc2cccc(OC)c2)nnc1-c1cccnc1`?
ERa coact pot: 226; ERa SRC1 inh: inactive; ERb coact inh: inactive; EphB4 ephrin blk: inactive

How did Cc1ccc2oc(-c3ccc(NC(=O)c4ccc5c(c4)OCO5)cc3)nc2c1 do in these assays?
EphB4 ephrin blk: inactive

What do the screens show for `O=C1CN(C(=O)COC(=O)C23CC4CC(CC(O)(C4)C2)C3)c2ccccc2N1`?
ERa coact pot: inactive; ERa SRC1 inh: inactive; ERb coact inh: inactive; EphB4 ephrin blk: inactive

What do the screens show for `COc1ccc(Br)cc1C(=O)Nc1ccccc1-c1ccccc1`?
EphB4 ephrin blk: inactive

Results for COc1ccc(C(=O)Cn2nnc(-c3cccs3)n2)cc1 ?
ERa coact pot: inactive; ERa SRC1 inh: inactive; ERb coact inh: 78[fluorescence artefact?]; EphB4 ephrin blk: inactive

What do the screens show for `CC(NC(=O)c1cc2c(=O)n(C)c3ccccc3c2n1C)c1ccc2c(c1)OCCO2` (stereo not given)?
ERa coact pot: 277[fluorescence artefact?]; ERa SRC1 inh: inactive; ERb coact inh: inactive; EphB4 ephrin blk: inactive

Results for Cc1cc2n(c1)CCn1c(C)ccc1-2 ?
ERa coact pot: inactive; ERa SRC1 inh: 91[fluorescence artefact?]; ERb coact inh: 52; EphB4 ephrin blk: inactive

Results for C[C@]12CC[C@H]3C(=CCc4cc(O)ccc43)[C@@H]1CCC2=O ?
ERa coact pot: 206; ERa SRC1 inh: inactive; ERb coact inh: inactive

Results for CCOC(=O)/C(N=Nc1c(Br)cc(Br)cc1Br)=C(\C)O ?
EphB4 ephrin blk: inactive

What do the screens show for `O=C(COc1cccc(NC(=O)c2cccc([N+](=O)[O-])c2)c1)c1ccc(Br)cc1`?
EphB4 ephrin blk: inactive

What do the screens show for `CN(C)S(=O)(=O)N(CC(=O)Nc1ccccc1C(F)(F)F)c1ccccc1`?
ERa coact pot: inactive; ERa SRC1 inh: 70[fluorescence artefact?]; ERb coact inh: inactive; EphB4 ephrin blk: inactive

How did CC12CCC(C(=O)Nc3cccc4ccccc34)(C1Br)C2(C)C (stereo not given) do in these assays?
EphB4 ephrin blk: inactive

Results for C=CCn1c(SCC(=O)Nc2ccc(C(=O)OC(C)C)cc2)nnc1-c1cccs1 ?
ERa coact pot: 825[fluorescence artefact?]; ERa SRC1 inh: inactive; ERb coact inh: inactive

What do the screens show for `COc1ccc(-c2csc(NC(=O)c3cc(C)on3)c2C#N)cc1OC`?
ERa coact pot: 263.9; ERa SRC1 inh: inactive; ERb coact inh: inactive; EphB4 ephrin blk: inactive

How did CSc1ccccc1NC(=O)CN(c1ccccc1)S(=O)(=O)N(C)C do in these assays?
ERa coact pot: inactive; ERa SRC1 inh: inactive; ERb coact inh: inactive; EphB4 ephrin blk: inactive

What do the screens show for `O=C(CSc1nc(-c2ccc(F)cc2)cc(C(F)(F)F)n1)NCc1ccco1`?
ERa coact pot: inactive; ERa SRC1 inh: inactive; ERb coact inh: inactive; EphB4 ephrin blk: inactive

Results for CCC(C)(C)NC(=O)C(c1ccco1)N(C(=O)c1csnn1)c1cccc(F)c1 (stereo not given) ?
ERa coact pot: inactive; ERa SRC1 inh: inactive; ERb coact inh: inactive; EphB4 ephrin blk: 17

Results for CN(C)S(=O)(=O)N(CC(=O)Nc1ccc(F)c(F)c1)c1ccccc1 ?
ERa coact pot: inactive; ERa SRC1 inh: inactive; ERb coact inh: inactive; EphB4 ephrin blk: inactive

What do the screens show for `O=C1NC(c2ccc(Br)cc2)Nc2sc3c(c21)CCC3` (stereo not given)?
ERa coact pot: inactive; ERa SRC1 inh: 51; ERb coact inh: 64; EphB4 ephrin blk: inactive

What do the screens show for `NC(=O)COC(=O)CCCc1c[nH]c2ccccc12`?
ERa coact pot: inactive; ERa SRC1 inh: inactive; ERb coact inh: inactive; EphB4 ephrin blk: inactive

How did COc1ccc(C2=Nn3c(nnc3-c3ccccc3OC)SC2)cc1OC do in these assays?
EphB4 ephrin blk: inactive

What do the screens show for `NC(=O)Cc1c[nH]c2cccc(O)c12`?
ERa coact pot: inactive; ERa SRC1 inh: 73[fluorescence artefact?]; ERb coact inh: 93[fluorescence artefact?]

How did CN(CC(=O)Nc1cccc2ccccc12)c1ccc(S(=O)(=O)N2CCOCC2)cn1 do in these assays?
ERa coact pot: inactive; ERa SRC1 inh: inactive; ERb coact inh: inactive; EphB4 ephrin blk: inactive

What do the screens show for `N#Cc1c(N)nc(SCC(=O)OCc2ccccc2)c(C#N)c1-c1ccco1`?
ERa coact pot: inactive; ERa SRC1 inh: inactive; ERb coact inh: inactive; EphB4 ephrin blk: inactive

Results for O=C(CSc1nnc(-c2cccs2)n1-c1ccccc1)N1CCc2ccccc21 ?
ERa coact pot: 925[fluorescence artefact?]; ERa SRC1 inh: inactive; ERb coact inh: inactive; EphB4 ephrin blk: inactive

Results for CC(C)c1nc2sc3c(NCc4ccccc4)ncnc3c2c2c1COC(C)(C)C2 ?
ERa coact pot: 366[fluorescence artefact?]; ERa SRC1 inh: inactive; ERb coact inh: inactive; EphB4 ephrin blk: inactive

What do the screens show for `Cc1ccc(S(=O)(=O)N2CCN(C(=O)C3=COCCO3)CC2)cc1C`?
ERa coact pot: inactive; ERa SRC1 inh: inactive; ERb coact inh: inactive; EphB4 ephrin blk: inactive

How did Cn1c(C(=O)NCCN2CCCCCC2)cc2c(=O)n(C)c3ccccc3c21 do in these assays?
ERa coact pot: inactive; ERa SRC1 inh: 72[fluorescence artefact?]; ERb coact inh: inactive; EphB4 ephrin blk: inactive

What do the screens show for `O=C(O)c1cccc(S(=O)(=O)NCC2CCCO2)c1` (stereo not given)?
ERa coact pot: inactive; ERa SRC1 inh: inactive; ERb coact inh: inactive; EphB4 ephrin blk: inactive

What do the screens show for `C=CCn1c(=N)c(C#N)cc2c(=O)n3ccccc3nc21`?
ERa coact pot: inactive; ERa SRC1 inh: inactive; ERb coact inh: inactive; EphB4 ephrin blk: inactive

What do the screens show for `Cc1ccc2nc(NC(=O)CSc3ncnc4c3oc3ccccc34)sc2c1`?
ERa coact pot: inactive; ERa SRC1 inh: inactive; ERb coact inh: inactive; EphB4 ephrin blk: inactive

What do the screens show for `COC(=O)c1sccc1NC(=O)c1ccc(OC)c(OC)c1`?
ERa coact pot: inactive; ERa SRC1 inh: inactive; ERb coact inh: inactive; EphB4 ephrin blk: inactive

What do the screens show for `COc1ccc(CCNC(=O)c2ccc(CNS(=O)(=O)c3cc(C)ccc3C)cc2)cc1OC`?
EphB4 ephrin blk: inactive

What do the screens show for `O=C(O)c1cccc(S(=O)(=O)Nc2ccc3oc(=O)sc3c2)c1`?
ERa coact pot: inactive; ERa SRC1 inh: inactive; ERb coact inh: 52[fluorescence artefact?]; EphB4 ephrin blk: inactive

How did Cc1cccc(C(C)Nc2ccc([N+](=O)[O-])cn2)c1 (stereo not given) do in these assays?
EphB4 ephrin blk: inactive
